Hits are enriched below; roughly 3.1% of the tested compounds scored in any of these assays.
EPAC1 ag val: Validation qHTS for agonist of cAMP-regulated guanine nucleotide exchange factor 3 (EPAC1); AID 1645883, 2021; EPAC1 Rap1b BODIPY-GDP exchange, fluorescence; 16,000 compounds, 1% hits; Rap guanine nucleotide exchange factor 3 (Homo sapiens), O95398; Potency, µM, inactives show max response, positive = active, most hits filed as activators; note: nearly all actives have a fitted effect of over 70% in size
Target sequence (O95398 whole entry, looked up): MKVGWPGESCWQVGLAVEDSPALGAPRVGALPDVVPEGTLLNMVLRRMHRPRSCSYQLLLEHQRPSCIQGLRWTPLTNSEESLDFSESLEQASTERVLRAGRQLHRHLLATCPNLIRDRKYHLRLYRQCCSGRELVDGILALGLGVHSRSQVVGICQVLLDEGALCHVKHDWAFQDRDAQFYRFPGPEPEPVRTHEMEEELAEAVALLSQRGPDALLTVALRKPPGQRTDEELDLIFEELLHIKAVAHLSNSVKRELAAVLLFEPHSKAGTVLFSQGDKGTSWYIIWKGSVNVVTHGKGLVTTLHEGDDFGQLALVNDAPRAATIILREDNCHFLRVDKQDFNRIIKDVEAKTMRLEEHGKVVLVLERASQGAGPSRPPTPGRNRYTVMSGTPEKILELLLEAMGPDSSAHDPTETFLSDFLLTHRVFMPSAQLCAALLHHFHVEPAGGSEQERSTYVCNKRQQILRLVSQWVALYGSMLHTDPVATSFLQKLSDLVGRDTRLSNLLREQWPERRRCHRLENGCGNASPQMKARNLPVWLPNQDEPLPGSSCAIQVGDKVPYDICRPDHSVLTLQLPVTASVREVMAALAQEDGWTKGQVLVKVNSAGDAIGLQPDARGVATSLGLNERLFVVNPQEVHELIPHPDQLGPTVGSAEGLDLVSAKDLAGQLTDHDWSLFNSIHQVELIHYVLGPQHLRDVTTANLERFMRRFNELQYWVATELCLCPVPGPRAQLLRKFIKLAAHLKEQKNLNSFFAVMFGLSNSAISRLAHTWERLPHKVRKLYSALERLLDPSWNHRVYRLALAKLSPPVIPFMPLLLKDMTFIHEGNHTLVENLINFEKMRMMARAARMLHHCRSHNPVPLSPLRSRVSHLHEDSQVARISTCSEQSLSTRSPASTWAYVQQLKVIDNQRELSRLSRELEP
EPAC2 ant val: Validation qHTS for antagonist of cAMP-regulated guanine nucleotide exchange factor 4 (EPAC2); Rap guanine nucleotide exchange factor 4 (Homo sapiens), Q8WZA2; EPAC2 Rap1B BODIPY-GDP exchange, fluorescence; Potency, µM (top dose mostly 112 µM), inactives show at the top dose activity, negative = inhibition, hits mostly inhibitors; 16,000 compounds, 1.7% hits; AID 1645886, 2021;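 note: 100% = activation by cAMP agonist control; nearly all actives have a fitted effect of over 40% in size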
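Normalized against a 6.5 mM cAMP agonist control, compounds were tested on 100 nM EPAC2 exchanging Rap1B-bound BODIPY-GDP (250 nM) for 50 uM GDP. Fluorescence drop (ex 480, em 540 nm) was tracked at room temperature over 30 min at 5-min intervals.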
* marks the source's active call; other numbers are inactive results; ! = a repeat was not active; [ ] = dose if it differs, or a comment. Calls come from the whole dose curve; as a rule, active = well fitted curve in the direction sought with a large enough effect; inconclusive = small, poorly fitted or top-dose-only effect, or another doubt; inactive = no such curve, though single readings can be large; an effect the other way counts as inactive or inconclusive. Unless noted, % is set by controls: 0 for no effect and ±100 for the full control effect; potency is the fitted concentration of half-maximal effect.

How did O=C(O)[C@H](O)[C@@H](O)[C@H](O)[C@H](O)CO do in these assays?
EPAC1 ag val: -14.5%; EPAC2 ant val: -10.2%

What do the screens show for `COc1ccc2cc(CN(C(=O)c3cc(C)nn3C)C3CC3)c(-c3ccc(Cl)cc3)nc2c1`?
EPAC1 ag val: 13.7%; EPAC2 ant val: inconclusive

Results for COCC(=O)Nc1cc(C(=O)N[C@H]2CCCCNC2=O)c2c(c1)nc(-c1ccncc1)n2C ?
EPAC1 ag val: 6.8%; EPAC2 ant val: -17.5%

How did COc1cc2nc(CC(O)c3nc4cc(OC)c(OC)cc4[nH]3)[nH]c2cc1OC (stereo unspecified) do in these assays?
EPAC1 ag val: 19.1%; EPAC2 ant val: -1.3%

How did Cc1cc(C)nc(S[C@H]2C[C@@H](C(=O)N3CCN(c4ccccc4F)CC3)N(Cc3ccccc3F)C2)n1 do in these assays?
EPAC1 ag val: 20.1%; EPAC2 ant val: inconclusive

Results for C#C[C@@]1(O)CCC2C3CCC4=CC(=O)CCC4C3CC[C@@]21CC (stereo partly specified) ?
EPAC1 ag val: 9.5%; EPAC2 ant val: -20.9%

How did CC(C)=CCC/C(C)=C/CC/C(C)=C/CC/C(C)=C/CC/C(C)=C/CC/C(C)=C/CC/C(C)=C/CC/C(C)=C/CC/C(C)=C/CO do in these assays?
EPAC1 ag val: 2.0%; EPAC2 ant val: -20.7%

Results for O=C(c1csnn1)N1CCC2(CC1)CN(c1ccccc1)C2 ?
EPAC1 ag val: -38.1%; EPAC2 ant val: -9.1%

What do the screens show for `CNc1nc(-c2ccc3c(c2)OCO3)nc2ccccc12`?
EPAC1 ag val: -20.5%; EPAC2 ant val: -29.5%

How did C[N+]1(CC(=O)c2ccccc2)CCc2ccccc2C1 (stereo unspecified) do in these assays?
EPAC1 ag val: 6.1%; EPAC2 ant val: inconclusive

Results for COC(=O)c1cc(CNC(=O)c2cccc(C)c2)cc(NC(=O)c2ccncc2)c1 ?
EPAC1 ag val: 3.6%; EPAC2 ant val: 4.0%

How did COc1ccc2cc(CCC(C)=O)ccc2c1 do in these assays?
EPAC1 ag val: -37.0%; EPAC2 ant val: 15.8µM*!

Results for Cc1cccc2nc(CNC(=O)CN3Cc4cc(Cl)ccc4OC(C)C3)cn12 (stereo unspecified) ?
EPAC1 ag val: 3.6%; EPAC2 ant val: -8.7%

How did NC(=O)[C@@H]1CCCN1C(=O)CCN1Cc2ccccc2OC(c2ccccc2F)C1 (stereo partly specified) do in these assays?
EPAC1 ag val: -7.9%; EPAC2 ant val: 21.2%

What do the screens show for `O=C1OC(c2ccc(O)cc2)(c2ccc(O)cc2)c2ccccc21`?
EPAC1 ag val: inconclusive; EPAC2 ant val: 35.5µM*!

How did COC(=O)[C@]12CCC(C)(C)C[C@@H]1[C@@H]1C(=O)C=C3[C@@]4(C)C=C(C#N)C(=O)C(C)(C)[C@@H]4CC[C@@]3(C)[C@]1(C)CC2 do in these assays?
EPAC1 ag val: 14.9%; EPAC2 ant val: inconclusive

Results for CCOC(=O)[C@H](CCc1ccccc1)N[C@@H](C)C(=O)N1[C@@H](C(=O)O)C[C@@H]2CCC[C@@H]21 ?
EPAC1 ag val: 44.7µM*; EPAC2 ant val: inactive

What do the screens show for `OCC(S)CS` (stereo unspecified)?
EPAC1 ag val: 11.6%; EPAC2 ant val: -16.0%

What do the screens show for `O=C(c1cccc(F)c1)N1CCC2(CC1)CN(c1cccc(-c3ccccc3)c1)C2`?
EPAC1 ag val: 89.1µM*; EPAC2 ant val: inconclusive

How did COc1ccc2[nH]cc(CCNc3ncnc4ccc(-c5ccccc5C#N)cc34)c2c1 do in these assays?
EPAC1 ag val: 112µM*; EPAC2 ant val: -21.3%

How did CC1=C(C(=O)OCc2ccccc2)N2C(=O)[C@@H](NC(=O)OCc3ccccc3)[C@H]2SC1 do in these assays?
EPAC1 ag val: inconclusive; EPAC2 ant val: -10.9%

Results for O=C1C[C@H]2C=CCc3cccc(c32)CN1Cc1ccc(F)cc1 ?
EPAC1 ag val: 25.6%; EPAC2 ant val: inconclusive

What do the screens show for `Cc1ccc2c(/C=C/c3c[nH]c4ccccc34)ccnc2c1C`?
EPAC1 ag val: 100µM*; EPAC2 ant val: -12.6%

How did CC(=O)N[C@@H](CSC/C=C(\C)CC/C=C(\C)CC/C=C(\C)CCC=C(C)C)C(=O)O do in these assays?
EPAC1 ag val: -2.4%; EPAC2 ant val: 89.1µM*!

Results for C=CCCCCCCCCCCCC(O)CC(O)CO (stereo unspecified) (tested in a mixture with another compound) ?
EPAC1 ag val: -143.2%; EPAC2 ant val: 39.8µM*

How did COC(=O)c1cc(CNC(=O)c2ccc3ncccc3c2)cc(NC(=O)c2ccccc2Cl)c1 do in these assays?
EPAC1 ag val: -17.6%; EPAC2 ant val: -10.1%

Results for CC(C)N1CCN(c2ccc(OC[C@H]3CO[C@](Cn4cncn4)(c4ccc(Cl)cc4Cl)O3)cc2)CC1 ?
EPAC1 ag val: -3.4%; EPAC2 ant val: -7.5%[56.6 µM]

What do the screens show for `COc1ccc(/C=C/C(=O)c2ccc(O)cc2O)cc1`?
EPAC1 ag val: 16.7%; EPAC2 ant val: -18.4%

How did COc1cc(CNC(=O)CCCC/C=C/C(C)C)ccc1O do in these assays?
EPAC1 ag val: -36.5%; EPAC2 ant val: 39.8µM*!

What do the screens show for `N[C@@H](Cc1ccc(O)c(O)c1)C(=O)O`?
EPAC1 ag val: -0.6%; EPAC2 ant val: 1.0%

How did COc1ccc(OC)c2c(/C=C/c3c[nH]c4ccccc34)ccnc12 do in these assays?
EPAC1 ag val: -26.6%; EPAC2 ant val: -9.1%

What do the screens show for `O=C(Oc1ccccc1)N1CCC2(CC1)CCN(c1cccc(-c3ccccc3)c1)CC2`?
EPAC1 ag val: 18.6%; EPAC2 ant val: -13.7%

How did C1=Cc2ccccc2/C1=C\c1ccc2c(c1)OCO2 do in these assays?
EPAC1 ag val: 100µM*; EPAC2 ant val: inconclusive

How did CC[C@@]1(O)C(=O)OCc2c1cc1n(c2=O)Cc2cc3c([N+](=O)[O-])cccc3nc2-1 do in these assays?
EPAC1 ag val: 6.2%; EPAC2 ant val: -16.8%

Results for COc1cc(-c2cc(C)c3cccc(OC)c3n2)cc2c1OCCN(C(=O)CCn1nc(C)cc1C)C2 ?
EPAC1 ag val: 8.8%; EPAC2 ant val: -30.7%

How did CO[C@H]1[C@H](NC(=O)c2ccco2)c2ccccc2C12CCN(Cc1cnc(N(C)C)s1)CC2 do in these assays?
EPAC1 ag val: -3.3%; EPAC2 ant val: -9.6%

What do the screens show for `CCCCN(CCCC)c1ccc(/C=C/c2ccnc3ccccc23)cc1`?
EPAC1 ag val: 112µM*; EPAC2 ant val: 130.0%

Results for COc1ccc(OC)c(-c2cc(Cl)c3c(c2)CC(CNC(=O)[C@@H]2CCCN2C(C)=O)O3)c1 (stereo partly specified) ?
EPAC1 ag val: -21.8%; EPAC2 ant val: -28.3%

Results for CC(NC(=O)c1cc(F)ccc1F)c1nnc2n1CCN(Cc1ccc(-c3ccccc3)cc1)CC2 (stereo unspecified) ?
EPAC1 ag val: 0.0%; EPAC2 ant val: -17.8%

How did COc1cccc2c1C(=O)c1c(O)c3c(c(O)c1C2=O)C[C@@](O)(C(C)=O)C[C@@H]3O[C@H]1C[C@H](N)[C@H](O)[C@H](C)O1 do in these assays?
EPAC1 ag val: 112µM*!; EPAC2 ant val: 41.4%[29.6 µM]
